The target of one assay is SERBP1 (UniProt Q8NC51). The assay is described as follows: cross-linking mass spectrometry. The following applies: TSTO, in cells.
Chain of YWHAQ, P27348 (P27348 whole entry): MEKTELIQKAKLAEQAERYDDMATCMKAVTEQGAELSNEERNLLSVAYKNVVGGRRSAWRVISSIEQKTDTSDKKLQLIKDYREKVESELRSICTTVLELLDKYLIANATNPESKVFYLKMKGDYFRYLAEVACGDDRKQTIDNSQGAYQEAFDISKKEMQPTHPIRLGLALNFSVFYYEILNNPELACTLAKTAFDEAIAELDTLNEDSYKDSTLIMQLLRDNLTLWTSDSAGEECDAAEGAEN
Chain of YWHAB, P31946 (P31946 whole entry): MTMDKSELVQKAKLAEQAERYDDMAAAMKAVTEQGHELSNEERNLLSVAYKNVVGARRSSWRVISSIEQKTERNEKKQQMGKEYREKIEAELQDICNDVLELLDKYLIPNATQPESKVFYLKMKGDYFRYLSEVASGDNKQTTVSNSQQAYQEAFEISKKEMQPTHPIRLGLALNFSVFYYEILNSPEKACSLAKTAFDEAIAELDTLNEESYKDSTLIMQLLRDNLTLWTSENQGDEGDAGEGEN
Chain of YWHAG, P61981 (P61981 whole entry): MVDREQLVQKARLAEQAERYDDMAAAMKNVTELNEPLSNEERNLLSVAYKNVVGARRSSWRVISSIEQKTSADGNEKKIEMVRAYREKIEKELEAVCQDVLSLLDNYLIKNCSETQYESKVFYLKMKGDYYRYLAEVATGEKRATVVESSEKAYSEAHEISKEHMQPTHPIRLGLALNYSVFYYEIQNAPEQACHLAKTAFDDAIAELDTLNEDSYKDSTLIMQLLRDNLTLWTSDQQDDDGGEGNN
Regarding RPS28, P62857, the cross-linked residues result is listed as “K16 - K140”.
Same read-out and setting: under RPS15, P62841 stands “K58 - K327”; under RPS10, P46783, “K107 - K299”.
Still for that read-out and setting: under RPL34, P49207 stands “K115 - K37”; under RPS3, P23396, “K108 - K236”; under RPL23A, P62750, “K30 - K68”.

In another assay the target is YWHAE (UniProt P62258). The assay is described as follows: cross-linking mass spectrometry. The following applies: TSTO, in cells.
Chain of YWHAE (P62258 whole entry): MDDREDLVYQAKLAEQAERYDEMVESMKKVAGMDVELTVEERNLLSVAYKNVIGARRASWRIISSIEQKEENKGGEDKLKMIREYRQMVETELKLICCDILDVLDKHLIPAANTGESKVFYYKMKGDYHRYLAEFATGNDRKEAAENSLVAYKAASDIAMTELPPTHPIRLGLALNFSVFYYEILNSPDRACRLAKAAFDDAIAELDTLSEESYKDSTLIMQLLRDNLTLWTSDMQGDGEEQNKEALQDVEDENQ
With YWHAQ, P27348, the cross-linked residues result is reported as “K68 - K12”.
On the same count and under the same terms, under YWHAG, P61981 stands “K69 - K12”; under YWHAB, P31946, “K70 - K12”.

Source of the values: article PMC12215968.
